From PubChem BioAssay
Hits are enriched below; roughly 19% of the tested compounds scored in any of these assays.
TDP1 cell CPT = qHTS for Inhibitors of human tyrosyl-DNA phosphodiesterase 1 (TDP1): qHTS in cells in presence of CPT. chicken DT40 Tdp1-/-;hTDP1 cells + 20 nM CPT, ATP luminescence, 48 h. Potency, µM (titrated, usually from 46.2 µM), actives largely listed as inhibitors. actives 12% (n = 420,000); also: nearly all actives have a fitted effect of over 55% in size
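Chicken DT40 Tdp1-/- cells complemented with human TDP1, 400 cells/well, exposed to compounds plus 20 nM camptothecin for at least 48 h at 37 C; viability read as ATP content by CellTiter-Glo luminescence.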
TDP1 block = qHTS Assay for Inhibitors of Tyrosyl-DNA Phosphodiesterase (TDP1); Potency, µM (doses to about 130 µM), usual class: inhibitors; actives 0.28% (n = 350,000); recombinant TDP1, AlphaScreen DNA substrate cleavage; Tyrosyl-DNA phosphodiesterase 1 (Homo sapiens), Q9NUW8; AID 485290, 2010; also: nearly all actives have a fitted effect of over 40% in size
Target sequence (Q9NUW8 whole entry, looked up): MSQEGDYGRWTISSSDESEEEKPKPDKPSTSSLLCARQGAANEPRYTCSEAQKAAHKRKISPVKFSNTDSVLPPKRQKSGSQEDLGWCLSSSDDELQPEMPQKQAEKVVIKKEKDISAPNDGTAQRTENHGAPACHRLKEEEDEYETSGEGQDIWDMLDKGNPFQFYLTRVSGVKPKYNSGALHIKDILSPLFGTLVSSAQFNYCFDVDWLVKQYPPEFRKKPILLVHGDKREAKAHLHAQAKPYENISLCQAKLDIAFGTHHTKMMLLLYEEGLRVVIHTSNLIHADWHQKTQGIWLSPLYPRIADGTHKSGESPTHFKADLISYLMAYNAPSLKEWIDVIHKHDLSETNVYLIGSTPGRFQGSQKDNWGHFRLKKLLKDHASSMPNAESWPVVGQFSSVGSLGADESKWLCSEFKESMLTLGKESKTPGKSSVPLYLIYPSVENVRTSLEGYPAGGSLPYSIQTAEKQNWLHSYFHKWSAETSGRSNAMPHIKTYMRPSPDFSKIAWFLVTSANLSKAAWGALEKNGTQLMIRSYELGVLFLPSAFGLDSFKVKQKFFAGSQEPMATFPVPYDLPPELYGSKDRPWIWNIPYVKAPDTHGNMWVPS
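Tdp1 1 nM final; 15 min RT w/ cpd; substrate 15 nM, 5 min; beads 10 ug/ml, 10 min; AlphaScreen read. Neg ctrl: no enzyme.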
DT40 TDP1 no CPT = qHTS for Inhibitors of human tyrosyl-DNA phosphodiesterase 1 (TDP1): qHTS in cells in absence of CPT | DT40 Tdp1-/- hTDP1 cells, no CPT, ATP luminescence, 48 h | AID 686978, 2013 | actives 15% (n = 420,000) | Potency, µM (top dose mostly 46.2 µM), most hits filed as inhibitors; also: nearly all actives have a fitted effect of over 55% in size
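Seeded 400 DT40-hTDP1 cells/well (vehicle DMSO, no 20 nM CPT); pinned compounds; ≥48 hr at 37 °C; CellTiter-Glo luminescence as viability measure.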
IL1B secr inh = qHTS for Inhibitors of Inflammasome Signaling: IL-1-beta AlphaLISA Primary Screen. activity change, % at 57.5 µM. AID 743279, 2014. actives 4.7% (n = 360,000). THP-1 LPS/ATP IL-1B secretion, AlphaLISA, 16 h; stronger effect = lower value; in the data active = activity change below about -50%; inconclusive = mostly about -30% to -49%
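THP-1 cells pretreated 1 hr with compounds (up to 57.5 uM final), then stimulated with LPS (250 ng/mL final) plus ATP (1.25 mM final); secreted IL-1B measured by AlphaLISA after 16 hr, decreased signal indicating inhibition.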
Giardia killer = Small Molecules that selectively kill Giardia lamblia: qHTS; activity change, % at 7.66 µM, hits read low; Giardia lamblia trophozoite viability; AID 540267, 2011; actives 0.15% (n = 340,000); in the data active = activity change below about -80%; inconclusive = between about -30% and that limit;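 also: parasites exposed to compound for two days anaerobically before the ATP read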
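Viability, read as ATP luminescence: trophozoites at 100 cells/well, compound added, 48 hrs anaerobic at 37 deg C, then 15-30 min room-temperature development before reading.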
ELG1 repair inh = qHTS screen for small molecules that inhibit ELG1-dependent DNA repair in human embryonic kidney (HEK293T) cells expressing luciferase-tagged ELG1; Potency, µM (highest dose often 46.1 µM), hits mostly inhibitors; AID 504467, 2011; actives 2.3% (n = 330,000); HEK293T ELG1-luciferase reporter, luminescence, 16 h; DNA damage induced by 5-fluorouridine; also: nearly all actives have a fitted effect of over 55% in size
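In this reporter screen, reduction of luminescence relative to DMSO vehicle indicated activity. Compounds and 5-fluorouridine were added together to 2,000 cells per well, incubated for 16 hr at 37 °C, then developed with ONE-Glo.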
Hits are given with their value; [ ] = remark or other dose. Unless noted, calls follow the shape of the dose curve; as a rule, active = well fitted curve in the direction sought with a large enough effect; inconclusive = small, poorly fitted or top-dose-only effect, or another doubt; inactive = no such curve, though single readings can be large; an effect the other way counts as inactive or inconclusive.

What do the screens show for `CCCOC(=O)c1ccc(Oc2c(-c3ccc(OCC)cc3O)n[nH]c2C)cc1`?
TDP1 cell CPT: 16µM; TDP1 block: inactive; DT40 TDP1 no CPT: 18µM; IL1B secr inh: -102; Giardia killer: inactive; ELG1 repair inh: inconclusive

Results for CCOC(=O)C(=O)NCC(c1cccs1)S(=O)(=O)c1ccc(Cl)cc1 (centres undefined) ?
TDP1 cell CPT: inactive; TDP1 block: inactive; DT40 TDP1 no CPT: inactive; IL1B secr inh: inactive; Giardia killer: inactive; ELG1 repair inh: inconclusive

Results for COc1cccc(NC(=S)N2CCC(C(=O)c3ccc(F)cc3)CC2)c1 ?
TDP1 cell CPT: inconclusive; DT40 TDP1 no CPT: inconclusive; IL1B secr inh: inconclusive; Giardia killer: inactive

How did CCCNC(=O)c1onc(CSc2ccc(F)c(F)c2)c1C(=O)NCCC do in these assays?
TDP1 cell CPT: 14.6µM; DT40 TDP1 no CPT: inconclusive; IL1B secr inh: inactive; Giardia killer: inactive

Results for Cc1oc(-c2ccccc2F)nc1CSCC(=O)NC1CC1 ?
TDP1 cell CPT: inconclusive; TDP1 block: inactive; DT40 TDP1 no CPT: inactive; IL1B secr inh: inactive; Giardia killer: inactive; ELG1 repair inh: inactive

What do the screens show for `CCc1ccc(NC(=O)CSc2nc3ncc(Br)cc3[nH]2)cc1`?
TDP1 cell CPT: inactive; TDP1 block: inactive; DT40 TDP1 no CPT: inactive; IL1B secr inh: inactive; Giardia killer: inactive; ELG1 repair inh: inactive

Results for COc1cccc(OCCNC(=O)c2ccccc2Sc2ccccc2C#N)c1 ?
TDP1 cell CPT: inconclusive; TDP1 block: inactive; DT40 TDP1 no CPT: 16µM; IL1B secr inh: inactive; Giardia killer: inactive; ELG1 repair inh: inconclusive

Results for COc1ccc(NC(=O)C2CCC(=O)N2C(=O)OCc2ccccc2)cc1 (centres undefined) ?
TDP1 cell CPT: inactive; TDP1 block: inactive; DT40 TDP1 no CPT: inactive; IL1B secr inh: inactive; Giardia killer: inactive; ELG1 repair inh: inactive

What do the screens show for `Cc1ccc(OCC(=O)Nc2cccc(-c3nnc(-c4ccccc4)o3)c2)c(C)c1`?
TDP1 cell CPT: 11.6µM; TDP1 block: inactive; DT40 TDP1 no CPT: 11.6µM; IL1B secr inh: inactive; Giardia killer: inactive; ELG1 repair inh: inconclusive

What do the screens show for `CN(C)S(=O)(=O)n1cnc(C(CCO)c2ncn(S(=O)(=O)N(C)C)c2CCCO)c1` (centres undefined)?
TDP1 cell CPT: inactive; TDP1 block: inactive; DT40 TDP1 no CPT: inactive; IL1B secr inh: inactive; Giardia killer: inactive; ELG1 repair inh: inconclusive

What do the screens show for `O=C(COc1ccccc1)Nc1sc2c(c1C(=O)Nc1ccccc1)CCCCC2`?
TDP1 cell CPT: inconclusive; DT40 TDP1 no CPT: 0.46µM

Results for COc1cccc(Cn2c3ccc(NC(=O)Cc4cc(OC)ccc4OC)cc3c(=O)n2C)c1 ?
TDP1 cell CPT: 11.6µM; DT40 TDP1 no CPT: 20.6µM; IL1B secr inh: -78.0

Results for CCN(CC)S(=O)(=O)c1ccc(OC(C)C)c(NC(=O)c2c3c(nc4ccccc24)CCN(Cc2ccccc2)C3)c1 ?
TDP1 cell CPT: 13µM; TDP1 block: inactive; DT40 TDP1 no CPT: 12µM; IL1B secr inh: inactive; Giardia killer: inactive; ELG1 repair inh: 5.8µM

Results for COc1ccc(-c2cc(C(F)(F)F)nc(SCC(=O)Nc3cc(C)on3)n2)cc1 ?
TDP1 cell CPT: inconclusive; TDP1 block: inactive; DT40 TDP1 no CPT: inconclusive; IL1B secr inh: inactive; Giardia killer: inactive; ELG1 repair inh: inconclusive

Results for CCOc1ccccc1OCCOCCN1CCN(Cc2ccccc2)CC1 ?
TDP1 cell CPT: inconclusive; DT40 TDP1 no CPT: inconclusive; IL1B secr inh: inactive; Giardia killer: inactive; ELG1 repair inh: inactive

How did COc1ccccc1CNC(=O)C1CCCN(C(=O)c2cnn(-c3ccc(F)cc3)c2-n2cccc2)C1 (centres undefined) do in these assays?
TDP1 block: inactive

Results for CCOc1ccccc1NC(=O)c1c(NC(=O)COc2ccccc2)sc2c1CCCCC2 ?
TDP1 cell CPT: 2.1µM; TDP1 block: inactive[12.3 µM]; DT40 TDP1 no CPT: 2.1µM

Results for Cc1ccc(S(=O)(=O)Nc2c(C)nn(C)c2C)cc1C ?
TDP1 cell CPT: 20.6µM; DT40 TDP1 no CPT: 13µM; IL1B secr inh: inactive; Giardia killer: inactive; ELG1 repair inh: inactive

Results for CCOc1ccccc1N(C)C(=O)C1CCCN(c2ncnc3c2nc2n3CCCCC2)C1 (centres undefined) ?
TDP1 cell CPT: inactive; TDP1 block: inactive; DT40 TDP1 no CPT: inactive

How did COc1ccc(NS(=O)(=O)c2cccc(C(=O)N3CCN(Cc4cc(OC)ccc4OC)CC3)c2)cc1 do in these assays?
TDP1 cell CPT: inconclusive; TDP1 block: inactive; DT40 TDP1 no CPT: inconclusive; IL1B secr inh: inactive; Giardia killer: inactive; ELG1 repair inh: inactive

What do the screens show for `CCCSc1nnc(NC(=O)Cc2coc3cc(C)ccc23)s1`?
TDP1 cell CPT: inactive; TDP1 block: inactive; DT40 TDP1 no CPT: inactive

Results for COc1c2c(cc3oc(=O)ccc13)OC(C)(C)C=C2 ?
TDP1 cell CPT: inconclusive; DT40 TDP1 no CPT: 26µM; IL1B secr inh: inactive; Giardia killer: inactive; ELG1 repair inh: inconclusive

How did CCC(=O)c1ccc(N2CCN(C(=O)c3ccccc3)CC2)c(F)c1 do in these assays?
TDP1 cell CPT: 18µM; TDP1 block: inactive; DT40 TDP1 no CPT: 7.3µM; IL1B secr inh: inactive; Giardia killer: inactive; ELG1 repair inh: inactive

What do the screens show for `Cc1ccc2c(c1)cc(CN(Cc1cccnc1)C(=O)c1ccccc1)c1nnnn12`?
TDP1 cell CPT: inactive; TDP1 block: inactive; DT40 TDP1 no CPT: inactive; IL1B secr inh: inactive; Giardia killer: inactive; ELG1 repair inh: inconclusive

How did Cc1cccc(-c2nc(CCNC(=O)Cc3ccccc3)cs2)c1 do in these assays?
TDP1 cell CPT: inconclusive; TDP1 block: inactive; DT40 TDP1 no CPT: 21µM

What do the screens show for `CCC(=O)N1c2ccccc2CC1C(=O)NCCCN1CCN(c2cc(C)ccc2C)CC1` (centres undefined)?
TDP1 cell CPT: 20.6µM; TDP1 block: inactive; DT40 TDP1 no CPT: inconclusive

Results for CC(=O)Nc1ccc(N2C(=O)CC(Sc3nc4ccccc4s3)C2=O)cc1 (centres undefined) ?
TDP1 cell CPT: inconclusive; TDP1 block: inactive; DT40 TDP1 no CPT: inconclusive; IL1B secr inh: inactive; Giardia killer: inactive; ELG1 repair inh: inactive
